Laboratory results taken from the supplement of paper PMC10941209.
Values without a mark were called inactive.

tested on: Toxoplasma gondii RH 2F1 tachyzoites (intracellular in HFF); experiment: parasite survival relative to DMSO control; higher = less antiparasitic activity, active = 20 or less; conditions: 1 µM; 72 h
Outline: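 Compound at 1 μM was applied for 72 h at 37°C in 5% CO2 to HFF cells in 96-well plates (5 × 10^3 cells/well) that had been infected for 3 h in D2 medium with 5 × 10^3 Toxoplasma gondii RH-2F1 tachyzoites carrying β-galactosidase. The readout was absorbance at 570 nm, 30 min after CPRG addition. Survival is reported as a percentage of the signal from infected wells given DMSO, based on at least 2 biological replicates.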

SMILES | parasite survival
Nc1c(C(=O)NCc2ccco2)c2nc3ccccc3nc2n1CCN1CCCCC1 | 37%
Cc1ccccc1NC(=O)Nc1cccc([N+](=O)[O-])c1 | 24.2%
CC#C[C@]1(O)CC[C@H]2[C@@H]3CCC4=CC(=O)CCC4=C3[C@@H](c3ccc(N(C)C)cc3)C[C@@]21C | 45.7%
CCC(C)(C)c1ccc(CC(C)CN2C[C@@H](C)O[C@@H](C)C2)cc1 (some centres undefined) | 35.1%
CN1CCN(Cc2ccc(-c3cnc4[nH]cc(-c5ccc6[nH]ccc6c5)c4c3)cc2)CC1 | 7.23% (active)
OB1OCc2c1ccc(Cl)c2F | 77.1%
O=C(CCc1ccc2c(c1)OCO2)NCc1ccc(-c2ccccc2F)cc1 | 54.9%
COc1ccc(C2=CC(c3c(F)cccc3Cl)n3ncnc3N2)cc1 (centres undefined) | 71.5%
Cc1c[nH]c(=O)nc1NCc1ccccc1 | 49.9%
Nc1nc(=O)c(Br)c(-c2ccccc2)[nH]1 | 75.4%
O=C(O)C[C@H]1CC[C@H](c2ccc(-c3ccc(Nc4ccc(C(F)(F)F)nc4)cn3)cc2)CC1 | 42.6%
O=C(Nc1ncc(Cc2cccc3ccccc23)s1)C1CCCCC1 | 25.3%
O=C(NC1CCCc2c1[nH]c1ccc(Cl)cc21)c1ccccn1 (centres undefined) | 63.8%
NC(=O)c1ccccc1NC(=O)c1ccc(C(=O)Nc2ccccc2C(N)=O)cc1 | 39.5%
O=C(NC12CC3CC(CC(C3)C1)C2)c1cc2ccccc2[nH]1 | 14.7% (active)
CCCCCCC1c2ccc(O)cc2Oc2cc(O)ccc21 | 25.2%
COc1cc(Cc2cnc(N)nc2N)cc(OC)c1OC | 52.6%
O=C(/C=C\n1cnc(-c2cc(C(F)(F)F)cc(C(F)(F)F)c2)n1)NNc1ccccn1 | 4.89% (active)
O=C(c1cc(O)nc2ccccc12)N1CCN(c2ccccc2)CC1 | 77.5%
C=C(C)[C@@H]1CC[C@]2(C(=O)O)CC[C@]3(C)[C@H](CC[C@@H]4[C@@]5(C)CC[C@H](O)C(C)(C)[C@@H]5CC[C@]43C)[C@@H]12 | 46.6%

SMILES | parasite survival
N#C/C(=C1/SC[C@H](c2ccc(Cl)cc2Cl)S1)n1ccnc1 | 41.2%
O=C(Nc1nnc(-c2ccccc2)o1)c1ccc(F)cc1 | 52.8%
CCc1ccc(C2CC(C(F)(F)F)n3ncc(C(=O)NCc4ccc(OC)cc4)c3N2)cc1 (centres undefined) | 25.4%
Cc1cc(C)n(O)c(=O)c1 | 49.3%
C[C@H]1CC[C@@]2(O)C(C)(C)[C@@H]3CC[C@@]2(C)[C@H]1C3 | 55.5%
O=C(Nc1ccc(-c2ccccc2)cc1)C1=C(O)C(Cc2ccccc2)OC1=O (centres undefined) | 54.1%
O=C(NN1C(=O)[C@@H]2[C@@H]3C=C[C@@H]([C@H]4C[C@@H]34)[C@@H]2C1=O)c1ccc(C(F)(F)F)cc1 | 66.1%
Nc1nc(Nc2ccc3nc(-c4ccc(F)cc4)cc(N)c3c2)cc(-c2ccccc2)n1 | 4.03% (active)
C[N+]1(C)CCCC(OC(=O)C(O)(c2ccccc2)c2ccccc2)C1 (centres undefined) | 61.6%
C=CCN(C(=O)OCc1ccc([N+](=O)[O-])cc1)C1CCN(CC[C@](C)(CN(C)S(=O)(=O)c2ccccc2)c2ccccc2)CC1 | 35.5%
CC(C)Oc1cccc(NC(=O)c2ccccc2C(F)(F)F)c1 | 74.1%
CCc1cc(CCC(=O)Nc2ccccc2O)c(O)nc1C | 70.1%
Cc1ccc(S(=O)(=O)Nc2cccc3cccnc23)cc1 | 4.22% (active)
CCOC(=O)/C=C/[C@H](C[C@@H]1CCNC1=O)NC(=O)[C@@H](CC(=O)[C@@H](NC(=O)c1cc(C)on1)C(C)C)Cc1ccc(F)cc1 | 48.2%
O=C(c1nc2c(C(F)(F)F)cc(C3CC3)cn2c1Cl)N1CCN([C@H]2CC[C@H](O)CC2)C(=O)C1 | 21.1%
O[C@@](Cn1cnnn1)(c1ccc(F)cc1F)C(F)(F)c1ccc(-c2ccc(OCC(F)(F)F)cc2)cn1 | 28.8%
Cc1cc(C)n2nc(C(=O)NS(=O)(=O)c3c(C)cccc3OC(F)(F)F)nc2n1 | 45.7%
CC[N+]1(C/C2=C/CCCCCC2)CCC(NC(=O)C2c3cc(Cl)ccc3Oc3ccc(Cl)cc32)CC1 (centres undefined) | 59.8%
Oc1cccc(C(Nc2nccs2)c2ccc3cccnc3c2O)c1 (centres undefined) | 2.96% (active)
